The source holds several records for some structures; these can differ, active in one and inactive in another. Activity calls are given as the source filed them. How the source made its calls: active means hit-call score of the fitted dose curve at least 0.9, where 1 is the maximum; inactive means score below 0.9.
Test: CCTE_Shafer_MEA_dev_correlation_coefficient_mean: CCTE's Neural Network Formation Assay for Mean Correlation Coefficient, Shafer Lab (AID 2284093);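 on AC50: well mean pairwise spike train correlation integrated as AUC over recording days 5 to 12; potency fitted for loss of correlation relative to DMSO vehicle wells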
Procedure, shortened: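 Extracellular firing from rat cortical networks on 48-well MEAs, DMSO-referenced, negative fitting direction. Compound present from plating to DIV12; mean pairwise correlation per well integrated over DIV5–12 recordings by trapezoidal AUC.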
For `OC[C@@H](O)[C@@H](O)[C@H](O)[C@H](O)CO`, the outcome was “inactive”. In the case of `CCCc1cc(=O)[nH]c(=S)[nH]1`, the AC50 is reported as 23900 nM (active) and the outcome is reported as “inactive”. In the case of `C=CCc1ccc(O)c(OC)c1`, the outcome is reported as “inactive”. In the case of `CC(C)c1ccc(C(=O)N=C(N)N)cc1S(C)(=O)=O`, the outcome is reported as “inactive”. With `C[Si]1(C)O[Si](C)(C)O[Si](C)(C)O[Si](C)(C)O1` the outcome was “inactive”. In the case of `O=c1[nH]cc(F)c(=O)[nH]1`, the AC50 is reported as 696 nM (active). For `Cc1cc(=O)[nH]c(=S)[nH]1`, the outcome was “inactive”. For `FC(F)(F)C(F)(F)C(F)(F)C(F)(F)C(F)(F)C(F)(F)CCI`, the outcome was “inactive”. With `CC(=O)Oc1ccccc1C(=O)O` the outcome was “inactive”.

Test: IUF_NPC1b_proliferation_BrdU_72hr: Leibniz Research Institute for Environmental Medicine (IUF) 72-hour Neural Progenitor Cell Bromodeoxyuridine (BrdU) Proliferation Assay (NPC1b) (AID 2284207)
Procedure, shortened: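 BrdU luminescence ELISA quantified DNA synthesis over the last 16 h of a 72 h exposure, fitted against DMSO. Primary hNPC spheres from gestational week 16-19 cortex grown with EGF/FGF at 37C, pH 7.2-7.6.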
In the case of `OC[C@@H](O)[C@@H](O)[C@H](O)[C@H](O)CO`, the outcome is reported as “inactive”. For `C[Si]1(C)O[Si](C)(C)O[Si](C)(C)O[Si](C)(C)O1`, the outcome was “inactive”. In the case of `CC(=O)Oc1ccccc1C(=O)O`, the AC50 is reported as 725 nM (active).

From PubChem BioAssay (EPA / NIEHS)
